Hits are enriched below; roughly 2.3% of the tested compounds scored in any of these assays.
TGFb inhibitor: qHTS for Inhibitors of TGF-b; HepG2 CAGA-GFP TGF-b/SMAD3 reporter, GFP fluorescence, 18 h; TGF-beta stimulated, 500 pg/mL final; Potency, µM (titrated, usually from 46.1 µM), actives largely listed as inhibitors; 1.2% of 410,000 active; AID 588855, 2011; note: nearly all actives have a fitted effect of over 65% in size
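Smad-responsive CAGA-GFP expression was quantified in HEPG2 cells exposed to compounds and 500 pg/mL final TGF-beta for 18 h at 37 degrees C; unstimulated wells defined full inhibition.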
ATXN viability: Viability Counterscreen for Primary qHTS for Inhibitors of ATXN expression; S2 cells (HEK-293 line with an ATXN2-luciferase reporter) viability, CellTiter-Fluor protease fluorescence, 24 h; Potency, µM (titrated, usually from 56.7 µM), hits mostly cytotoxic; 0.49% of 400,000 active; note: nearly all actives have a fitted effect of over 40% in size
HepG2 viability: qHTS for Inhibitors of TGF-b: Cytotox Counterscreen. 0.76% of 410,000 active. HepG2 CAGA-GFP viability, ATP luminescence, 18 h. Potency, µM (titrated, usually from 46.1 µM), most hits filed as cytotoxic
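HepG2 CAGA-GFP cells (1000/well, DMEM with 1% FBS) received compound, then TGF-beta at 500 pg/mL final, and were incubated 18 hours at 37 degrees C. Viability was read by CellTiter-Glo luminescence. Media-only wells were set as complete cell-killing and DMSO as no toxicity.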
ATXN2 expr inh: Primary qHTS for Inhibitors of ATXN expression; HEK-293 ATXN2-luciferase reporter, luminescence, 24 h; AID 1745845, 2022; Potency, µM (top dose mostly 57 µM), most hits filed as inhibitors; 0.72% of 360,000 active; note: nearly all actives have a fitted effect of over 55% in size
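qHTS (up to 57 uM final) was run with 24 h compound exposure of reporter cells at 37 °C. Each well was multiplexed: SteadyGlo luminescence measured ATXN2-luciferase expression after a fluorogenic Gly-Phe-AFC viability readout (25 uM final).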
Of the large screens only hits and unclear results are named; the others gave an inactive call. Calls come from the whole dose curve; as a rule, active = well fitted curve in the direction sought with a large enough effect; inconclusive = small, poorly fitted or top-dose-only effect, or another doubt; inactive = no such curve, though single readings can be large; an effect the other way counts as inactive or inconclusive.

CCCN1C(=O)c2[nH]nc(-c3ccccc3O)c2C1c1ccc(OCc2ccccc2)c(OC)c1 (centres undefined)	TGFb inhibitor 13µM (no result: ATXN viability, ATXN2 expr inh)
COc1cc(CN2CCCC(n3cc(C(=O)N4CCCCC4)nn3)C2)cc(OC)c1OC (centres undefined)	none (no result: TGFb inhibitor, HepG2 viability, ATXN2 expr inh)
CC(=O)NC(c1ccco1)c1cc(F)c2cccnc2c1O (centres undefined)	TGFb inhibitor inconclusive, ATXN viability 14µM, HepG2 viability 8.9µM, ATXN2 expr inh inconclusive
Cc1c(C(=O)Nc2ccc(F)c(C(F)(F)F)c2)sc2nc(-c3ccccc3)cn12	none (no result: ATXN viability, ATXN2 expr inh)
NC(Cc1ccc(Cl)cc1)c1csc(NC(=O)Nc2ccccc2)n1 (centres undefined)	TGFb inhibitor 16µM, ATXN viability inconclusive, HepG2 viability 16µM, ATXN2 expr inh inconclusive
O=c1oc2ccc(Br)cc2cc1-c1nc2c(s1)CCc1ccccc1-2	none (no result: ATXN viability, ATXN2 expr inh)
O=C(NC(=S)Nc1ccc(S(=O)(=O)Nc2nccs2)cc1)c1ccccc1	HepG2 viability 16µM
COc1ccc(Cn2nnnc2C(c2ccccc2)N2CCN(c3ccccc3)CC2)cc1 (centres undefined)	none (no result: ATXN viability, ATXN2 expr inh)
Cc1cc(Cl)ccc1NS(=O)(=O)c1ccc2c(c1)CC(C)N2C(=O)C1CCC1 (centres undefined)	TGFb inhibitor 11.2µM
O=C(CCl)N(CCCNC(=O)C(F)(F)F)c1ccc([N+](=O)[O-])cc1	TGFb inhibitor inconclusive, ATXN viability inconclusive, HepG2 viability 16µM
COC(=O)C1CCN(Cc2ccc3c(c2)CN(C(=O)c2cc4cc(F)ccc4[nH]2)CCO3)CC1	none (no result: TGFb inhibitor, HepG2 viability, ATXN2 expr inh)
O=C(NCC1(N2CCOCC2)CCCCC1)c1cnn(-c2nccc(-c3ccco3)n2)c1C1CC1	none (no result: TGFb inhibitor, HepG2 viability, ATXN2 expr inh)
COC(=O)C1CCN(Cc2ccc3c(c2)CN(C(=O)c2cc(C)oc2C)CCO3)CC1	none (no result: TGFb inhibitor, HepG2 viability, ATXN2 expr inh)
O=C(c1cccc(F)c1F)N1CCOc2ccc(CN3CCC(Oc4cccnc4)CC3)cc2C1	none (no result: TGFb inhibitor, HepG2 viability, ATXN2 expr inh)
CC(C)c1c(C(=O)NCC2(N3CCOCC3)CCCC2)cnn1-c1nccc(-c2cccs2)n1	none (no result: TGFb inhibitor, HepG2 viability, ATXN2 expr inh)
O=C1c2[nH]nc(-c3ccccc3O)c2C(c2cccc(OCc3ccccc3)c2)N1CCCO (centres undefined)	TGFb inhibitor 10µM (no result: ATXN viability, ATXN2 expr inh)
O=C(Nc1ccc(Cl)cc1Cl)[C@@H]1CC=C[C@@H]2CCN(Cc3ccccc3)C(=O)[C@@H]21	none (no result: ATXN viability, ATXN2 expr inh)
Cc1cccc(NC(=O)c2nc[nH]c2C(=O)N[C@@H](Cc2ccccc2)C(=O)OC(C)(C)C)c1	TGFb inhibitor inconclusive, ATXN2 expr inh inconclusive (no result: ATXN viability)
Cc1cc(C)cc(NS(=O)(=O)c2ccc(-c3cc(C)no3)cc2)c1	TGFb inhibitor 13µM (no result: ATXN viability, ATXN2 expr inh)
CCC1C(=O)NCCN1Cc1ccc2c(c1)CN(Cc1ccc(F)c(OC)c1)CCO2 (centres undefined)	none (no result: TGFb inhibitor, HepG2 viability, ATXN2 expr inh)
CCCC[C@@H](CNC)NC[C@H](Cc1ccc(O)cc1)NCCc1ccc(OCC)cc1	TGFb inhibitor inconclusive, ATXN viability inconclusive, HepG2 viability 12.6µM, ATXN2 expr inh inconclusive
CCn1c(-c2ccccc2F)nc2cc(NC(C)=O)cc(C(=O)N3CCCCC3c3nccn3C)c21 (centres undefined)	none (no result: TGFb inhibitor, HepG2 viability, ATXN2 expr inh)
CC(NC(=O)/C(C#N)=C/c1ccc(Cl)c([N+](=O)[O-])c1)c1ccccc1 (centres undefined)	TGFb inhibitor inconclusive, ATXN viability 22.4µM (no result: ATXN2 expr inh)
CCOc1cc(C2c3c(-c4cc(C)ccc4O)n[nH]c3C(=O)N2CCCOC(C)C)ccc1O (centres undefined)	TGFb inhibitor 13µM (no result: ATXN viability, ATXN2 expr inh)
Cc1ccc(S(=O)(=O)C(NC(=O)c2ccccc2)=C(Cl)Cl)cc1	ATXN viability inconclusive, ATXN2 expr inh inconclusive
Cc1cc(C(=O)Nc2cccc(-c3nc(CNC(=O)c4cc5ccccc5[nH]4)c(C)o3)c2)c(C)o1	none (no result: TGFb inhibitor, HepG2 viability, ATXN2 expr inh)
COc1cc(N)c(NC(=O)/C=C/c2nc3cc(OC)c(OC)cc3[nH]2)cc1OC	none (no result: ATXN viability, ATXN2 expr inh)
Cc1ccc(C(=O)NCCc2cccs2)cc1	ATXN2 expr inh 14.1µM
Cc1nc([N+](=O)[O-])c(Br)n1Cc1ccc(Cl)c(Cl)c1	TGFb inhibitor inconclusive, ATXN viability 20µM (no result: ATXN2 expr inh)
O=C1c2[nH]nc(-c3ccccc3O)c2C(c2cccc(Br)c2)N1Cc1ccncc1 (centres undefined)	TGFb inhibitor inconclusive, ATXN viability 11µM, ATXN2 expr inh inconclusive
Cc1ccc(-c2nnc(-c3ccccc3)c(-c3ccccc3)n2)cc1	none
CCOC(=O)CN1C(C(=O)c2ccccc2)=C(OC(=O)c2ccccc2)c2ccccc2S1(=O)=O	TGFb inhibitor inconclusive, ATXN viability inconclusive
Oc1[nH]c2c(Cl)cc(Cl)cc2c1N=NC(=S)NCC1CCCO1 (centres undefined)	TGFb inhibitor inconclusive, ATXN viability inconclusive, ATXN2 expr inh 21.2µM
COc1ccc(-c2cnn3cc(-c4cccc(Cl)c4)cnc23)cc1	none (no result: ATXN2 expr inh)
CCOC(=O)C1CCN(C(=O)c2ccc(C)o2)CC1	ATXN viability inconclusive
COc1ccc(S(=O)(=O)N2CCN(c3nc(-c4cccs4)nc4ccccc34)CC2)cc1OC	none (no result: ATXN viability, ATXN2 expr inh)

Compound activity as filed in PubChem.
